From PubChem BioAssay (NCATS) come the findings set out here.

Structures are written as SMILES. Unmarked numbers belong to inactive results. Inconclusive results are not listed. The source made the active and inactive calls. Unless noted, calls follow the shape of the dose curve; as a rule, active = well fitted curve in the direction sought with a large enough effect; inconclusive = small, poorly fitted or top-dose-only effect, or another doubt; inactive = no such curve, though single readings can be large; an effect the other way counts as inactive or inconclusive. Bounds are passed on as bounds.

In experiment [1] the target is Lysosomal acid glucosylceramidase (Homo sapiens) (UniProt P04062). Kind of experiment: Glucocerebrosidase-p2 (AID 348; in the data active = potency below about 10 µM; also: potency is read from the fitted curve at half-maximal effect). The settings on record: purified GBA, blue fluorogenic substrate, 40 min. In a few lines: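 Normal human glucocerebrosidase (0.2 nM) with blue fluorogenic substrate (80 uM final) in citrate/phosphate pH 5.9 with 10mM sodium taurocholate, 0.01% tween-20; 40 min RT, NaOH/glycine stop; fluorescence Ex 365/Em 440; AC50 from a titration from 0.6 nM upwards.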

Experiment [2] can be described thus: AP1 Signaling Pathway (AID 357; active = well fitted curve in either direction with a large enough effect, not every such curve was filed as active;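 also: ME-180 reporter cells stimulated with EGF at its EC50 level; % is scaled to controls: 0 for no effect and ±100 for the full control effect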). As to conditions: ME-180 AP-1-bla reporter, EGF-induced, beta-lactamase ratio, 5 h; at 7.69 µM (top of the series) unless noted. In a few lines:
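First, ME-180 AP-1-bla cells were cultured overnight at 37 °C in low-serum Opti-MEM. Next, titrated compounds with EC50 EGF were incubated 5 hours. Finally, CCF4 was added for 2.5 hours and the 460/530 nm ratio recorded.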

Experiment [3] addresses Cytochrome P450 1A2 (Homo sapiens) (UniProt P05177). The experiment in a line: p450-cyp1a2 (AID 410; calls by dose curve; also: potency is read from the fitted curve at half-maximal effect). As to conditions: recombinant CYP1A2, luciferin-ME demethylation, luminescence; series mostly up to 57 µM. A digest of the protocol:
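Luminescent demethylation readout: Luciferin-ME (100uM, equal to Km) turned over by 20nM CYP1A2 for 60 min at room temperature after NADPH regeneration addition, following 10 min compound preincubation. Normalization used 57 uM furafylline as full inhibition.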

The nature of experiment [4]: NFAT Signaling Pathway (AID 444; active = well fitted curve in either direction with a large enough effect, not every such curve was filed as active;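 also: carbachol stimulus at about its EC50 of 1 µM final; % is scaled to controls: 0 for no effect and ±100 for the full control effect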). The settings on record: Jurkat NFAT-bla M1, carbachol, beta-lactamase ratio, 5 h; at 7.69 µM (top of the series) unless noted. In a few lines: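 Read-out: CCF4 FRET ratio (460 nm/530 nm) after 1 h RT dye loading, used for %activity and AC50 from titration series. Cells: Jurkat NFAT-β-lactamase/M1 line, treated with compound plus 1 uM carbachol for 5 h, 37 °C.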

For experiment [5], the target named is Glucocorticoid receptor (Homo sapiens) (UniProt P04150). The experiment in a line: GR-GFP Redistribution (AID 450;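 active = compounds whose dose series gives a full or clear partial fitted curve of increased nuclear translocation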; also: potency is read from the fitted curve at half-maximal effect). As to conditions: U2OS GR-GFP nuclear translocation, laser cytometry, 2 h.
The target is the same in experiment [6]. The experiment in a line: GR-EFC Redistribution (AID 451; calls by dose curve; also: potency is read from the fitted curve at half-maximal effect). As to conditions: CHO-K1 GR-EFC translocation, beta-gal luminescence, 2 h. A digest of the protocol:
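Translocation of GR-ED fusion to nuclear EA restores b-gal, read by luminescence after 1 h room-temperature detection. Engineered CHO-K1 biosensor cells, 1,000/well, exposed 2 h at 37 C to titrations up to 46 uM final.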

For experiment [7], the target named is Mitogen-activated protein kinase 10 (Mus musculus) (UniProt Q61831). The experiment in a line: JNK3 AlphaScreen Assay (AID 530; active = well fitted curve in either direction with a large enough effect, not every such curve was filed as active;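 also: kinase came from lysate of stimulated human HepG2 cells; signal reports phosphorylation of biotinylated GST-cJun 1-79 at Ser73 with 10 µM ATP; % is scaled to controls: 0 for no effect and ±100 for the full control effect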). As to conditions: JNK3 lysate, c-Jun phosphorylation; series mostly up to 57.1 µM. A digest of the protocol: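 qHTS titrations with 15 min compound pre-incubation before adding ATP (10 uM final). Read-out: AlphaScreen of Ser73-phosphorylated biotin-GST-cJun using HepG2 lysate JNK3 activated by IL-1β and TNFα.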

Experiment [8] deals with 3',5'-cyclic-AMP phosphodiesterase 4B (Homo sapiens) (UniProt Q07343). Kind of experiment: qHTS Assay for Inhibitors of PDE-IV (AID 607; active = well fitted activation curve with a large enough effect in the main read-out, with a control signal flat, not every such curve was filed as active; also: % of control where 0% means no effect). The settings on record: HEK293 ACTOne CNG channel cells, membrane potential fluorescence; series mostly up to 22.9 µM. A digest of the protocol: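 Live HEK293 cells with a modified cyclic nucleotide-gated (CNG) channel report intracellular cAMP via membrane-potential dye fluorescence (ex 535/em 590 nm). Endogenous PDE-IV was targeted. Compounds were tested at up to 22.9 uM final; RO 20-1724 100 uM served as control.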

Experiment [9] is described as follows: qHTS Assay for Identification of Small Molecule Agonists for Hypoxia Response Element Signaling Pathway (AID 914; active = well fitted activation curve with a large enough effect in the signal ratio, with a control signal flat, not every such curve was filed as active; the % refers to the signal ratio; also: potency is read from the fitted curve at half-maximal effect). The settings on record: ME-180 HRE-bla reporter, beta-lactamase ratio, CoCl2, 17 h; activation: stronger effect = higher value. In a few lines:
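A beta-lactamase reporter under hypoxia response element control in ME-180 cells served as the system. Compound titrations plus EC50 CoCl2 ran 17 h at 37 degrees Celsius; AC50 values were fitted from %Activity.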

Experiment [10] addresses Dual specificity protein kinase CLK4 (Homo sapiens) (UniProt Q9HAZ1). Kind of experiment: qHTS Assay for Inhibitors of CDC-like Kinase 4 (Kinase-Glo Assay) (AID 1770). Also: nearly all actives have a fitted effect of over 65% in size. Also: potency is read from the fitted curve at half-maximal effect. As to conditions: recombinant Clk4, Kinase-Glo ATP depletion luminescence; series mostly up to 66.7 µM. In a few lines: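 Substrate mix (RS peptide 100 uM, ATP 1 uM) dispensed, compound pinned in, then Clk4 added to 25 nM final. Incubated 4.5 h at RT; Kinase-Glo reagent added, luminescence read after 5 min.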

For experiment [11] the target is unchanged. Kind of experiment: qHTS Assay for Inhibitors of CDC-like Kinase 4 (ADP-Glo Assay) (AID 1771). Also: nearly all actives have a fitted effect of over 70% in size. Also: potency is read from the fitted curve at half-maximal effect. The settings on record: recombinant CLK4, ADP-Glo luminescence; series mostly up to 80 µM. In a few lines:
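ADP production was read by ADP-Glo luminescence after residual ATP depletion, following 1 h room-temperature reaction of 25 nM Clk4, 1 uM ATP and 100 uM RS peptide with MgCl2, EGTA, DTT and Triton X-100.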

The target is the same in experiment [12]. The experiment in a line: qHTS Assay for Inhibitors of CDC-like Kinase 4 (ADP-FP Assay) (AID 1795).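 Also: recombinant human CLK4 phosphorylating RS repeat peptide at 1 µM ATP; % is scaled to controls: 0 for no effect and ±100 for the full control effect; nearly all actives have a fitted effect of over 60% in size.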 The settings on record: Transcreener ADP fluorescence polarization; series mostly up to 50 µM. A digest of the protocol: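 Clk4 6.25 nM; RS peptide 100 uM; ATP 1 uM; 25 mM Tris pH 7.5, 10 mM MgCl2; 1 h reaction. ADP detected via antibody/orange tracer FP displacement; TG003 positive control.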

Experiment [13] is described as follows: Primary qHTS for small molecule stabilizers of the endoplasmic reticulum resident proteome: Secreted ER Calcium Modulated Protein (SERCaMP) assay (AID 1508630). Also: % is scaled to controls: 0 for no effect and ±100 for the full control effect. As to conditions: SH-SY5Y GLuc-SERCaMP (Gaussia luciferase released on ER calcium loss) secretion, thapsigargin, luminescence; series mostly up to 38.4 µM. A digest of the protocol: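 The SH-SY5Y reporter protocol was run at 3 concentrations up to 38.3 uM (primary) or 11 concentrations (follow-up): 16 h compound, 100 nM thapsigargin for 4 h, then extracellular luciferase luminescence.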

The target of experiment [14] is Ubiquitin carboxyl-terminal hydrolase 1 (Homo sapiens) (UniProt O94782). Kind of experiment: Inhibitors of USP1/UAF1: Pilot qHTS (AID 504865).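 Also: rhodamine fluorescence freed from ubiquitin-rhodamine substrate followed over time; top concentration of the series differs between compounds; % is scaled to controls: 0 for no effect and ±100 for the full control effect; nearly all actives have a fitted effect of over 35% in size.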 The settings on record: purified USP1/UAF1, Ub-rhodamine cleavage fluorescence; series mostly up to 54.9 µM. In a few lines: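 In 50mM HEPES pH 7.8 containing 0.5mM EDTA, 1mM TCEP, 0.1 mg/ml BSA and 0.01% Tween-20, 1nM USP1/UAF1 is exposed to compound for 15 min, then Ub-Rho (150nM final) is added and fluorescence is read over time.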

Experiment [15] addresses Cytochrome P450 3A4 (Homo sapiens) (UniProt P08684). Kind of experiment: qHTS Assay for Activators of Cytochrome P450 3A4 (AID 885). Also: nearly all actives have a fitted effect of over 65% in size. The settings on record: recombinant CYP3A4, Luciferin-PPXE luminescence, 60 min; series mostly up to 57.1 µM. A digest of the protocol: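 Using 20nM recombinant human CYP3A4 in potassium phosphate (200mM), substrate Luciferin-PPXE at 25uM, luminescent luciferin detection followed a 60-min RT NADPH reaction; data scaled to 57 uM ketoconazole.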

Experiment [16] has as its target Cytochrome P450 2C19 (Homo sapiens) (UniProt P33261). The experiment in a line: qHTS Assay for Inhibitors and Substrates of Cytochrome P450 2C19 (AID 899). Also: potency is read from the fitted curve at half-maximal effect; nearly all actives have a fitted effect of over 60% in size. As to conditions: recombinant CYP2C19, luciferin-H EGE luminescence; series mostly up to 57.1 µM. In a few lines: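 Reactions contain 5nM enzyme, 10uM Luciferin-H EGE (KM) and 50mM KPO4; compound preincubates 10 min at 37C, NADPH regeneration starts turnover for 60 min. Luminescence after detection reagent gives activity.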

Experiment [17] is described as follows: Stat Signaling Pathway (AID 446; active = well fitted curve in either direction with a large enough effect, not every such curve was filed as active). As to conditions: ME-180 (cervical carcinoma) SIE beta-lactamase reporter, IL-6 stimulated, 5 h; at 7.69 µM (top of the series) unless noted. In a few lines:
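Overnight-plated ME-180 cells bearing a STAT Inducible Element beta-lactamase reporter; 5 h co-exposure to compound and 40 pM IL-6; values normalized to 300 pM IL-6 and 125 nM JAK inhibitor controls.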

The target of experiment [18] is Cytochrome P450 2D6 (Homo sapiens) (UniProt P10635). The experiment in a line: qHTS Assay for Inhibitors and Substrates of Cytochrome P450 2D6 (AID 891). Also: potency is read from the fitted curve at half-maximal effect; nearly all actives have a fitted effect of over 60% in size. The settings on record: recombinant CYP2D6, luciferin-ME EGE luminescence; series mostly up to 57.1 µM. A digest of the protocol: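 Luminescent read-out of luciferin formed by 5 nM human CYP2D6 demethylating 30 uM Luciferin-ME EGE (Km level) over 60 min at room temperature after NADPH regeneration addition. Data normalized to full inhibition by 1.43 uM quinidine.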

Cytochrome P450 1A2 (Homo sapiens), sequence (P05177 whole entry, looked up): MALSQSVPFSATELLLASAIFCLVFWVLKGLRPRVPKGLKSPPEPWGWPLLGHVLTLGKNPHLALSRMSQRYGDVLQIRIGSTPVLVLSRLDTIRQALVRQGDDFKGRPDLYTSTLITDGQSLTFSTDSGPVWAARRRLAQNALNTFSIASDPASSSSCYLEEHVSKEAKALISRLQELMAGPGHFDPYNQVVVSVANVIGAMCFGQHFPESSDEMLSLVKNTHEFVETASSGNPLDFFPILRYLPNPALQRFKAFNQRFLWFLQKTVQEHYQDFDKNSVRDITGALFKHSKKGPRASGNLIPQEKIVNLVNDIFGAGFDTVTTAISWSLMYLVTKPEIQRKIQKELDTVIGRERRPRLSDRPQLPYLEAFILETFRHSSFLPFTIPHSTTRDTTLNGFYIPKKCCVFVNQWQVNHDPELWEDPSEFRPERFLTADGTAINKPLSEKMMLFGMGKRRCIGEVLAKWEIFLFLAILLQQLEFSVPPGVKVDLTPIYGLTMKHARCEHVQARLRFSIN
3',5'-cyclic-AMP phosphodiesterase 4B (Homo sapiens), sequence (Q07343 whole entry, looked up): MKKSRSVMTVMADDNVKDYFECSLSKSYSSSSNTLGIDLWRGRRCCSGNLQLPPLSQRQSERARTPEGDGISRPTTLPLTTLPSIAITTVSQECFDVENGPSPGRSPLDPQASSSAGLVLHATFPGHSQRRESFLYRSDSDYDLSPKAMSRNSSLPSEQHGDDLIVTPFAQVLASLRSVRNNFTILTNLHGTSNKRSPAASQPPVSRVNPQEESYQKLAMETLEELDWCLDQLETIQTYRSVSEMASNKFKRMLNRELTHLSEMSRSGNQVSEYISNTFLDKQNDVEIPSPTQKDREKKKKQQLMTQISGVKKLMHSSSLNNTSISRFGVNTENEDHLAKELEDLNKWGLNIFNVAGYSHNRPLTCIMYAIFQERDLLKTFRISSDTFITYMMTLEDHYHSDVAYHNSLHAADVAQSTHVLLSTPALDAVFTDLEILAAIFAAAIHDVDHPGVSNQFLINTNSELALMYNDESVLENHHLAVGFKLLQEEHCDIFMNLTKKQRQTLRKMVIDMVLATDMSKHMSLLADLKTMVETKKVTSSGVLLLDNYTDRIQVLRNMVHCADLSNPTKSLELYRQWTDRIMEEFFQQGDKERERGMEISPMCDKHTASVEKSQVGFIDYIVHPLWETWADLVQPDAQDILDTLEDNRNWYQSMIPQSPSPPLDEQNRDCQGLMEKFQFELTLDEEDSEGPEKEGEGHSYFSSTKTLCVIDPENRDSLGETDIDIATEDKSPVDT
Dual specificity protein kinase CLK4 (Homo sapiens), sequence (Q9HAZ1 whole entry, looked up): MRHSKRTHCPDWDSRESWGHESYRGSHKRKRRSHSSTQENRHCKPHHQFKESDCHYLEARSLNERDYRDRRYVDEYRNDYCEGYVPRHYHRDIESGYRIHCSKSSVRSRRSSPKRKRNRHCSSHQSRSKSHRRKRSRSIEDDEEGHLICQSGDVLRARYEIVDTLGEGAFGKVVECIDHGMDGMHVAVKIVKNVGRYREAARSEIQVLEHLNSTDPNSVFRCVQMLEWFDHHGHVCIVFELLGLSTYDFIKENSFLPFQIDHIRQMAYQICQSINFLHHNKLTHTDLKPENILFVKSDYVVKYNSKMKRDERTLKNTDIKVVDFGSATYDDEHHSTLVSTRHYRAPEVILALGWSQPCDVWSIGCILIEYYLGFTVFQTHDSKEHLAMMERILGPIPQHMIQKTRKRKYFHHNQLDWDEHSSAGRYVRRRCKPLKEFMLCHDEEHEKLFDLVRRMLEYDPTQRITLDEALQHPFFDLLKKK
Lysosomal acid glucosylceramidase (Homo sapiens), sequence (P04062 whole entry, looked up): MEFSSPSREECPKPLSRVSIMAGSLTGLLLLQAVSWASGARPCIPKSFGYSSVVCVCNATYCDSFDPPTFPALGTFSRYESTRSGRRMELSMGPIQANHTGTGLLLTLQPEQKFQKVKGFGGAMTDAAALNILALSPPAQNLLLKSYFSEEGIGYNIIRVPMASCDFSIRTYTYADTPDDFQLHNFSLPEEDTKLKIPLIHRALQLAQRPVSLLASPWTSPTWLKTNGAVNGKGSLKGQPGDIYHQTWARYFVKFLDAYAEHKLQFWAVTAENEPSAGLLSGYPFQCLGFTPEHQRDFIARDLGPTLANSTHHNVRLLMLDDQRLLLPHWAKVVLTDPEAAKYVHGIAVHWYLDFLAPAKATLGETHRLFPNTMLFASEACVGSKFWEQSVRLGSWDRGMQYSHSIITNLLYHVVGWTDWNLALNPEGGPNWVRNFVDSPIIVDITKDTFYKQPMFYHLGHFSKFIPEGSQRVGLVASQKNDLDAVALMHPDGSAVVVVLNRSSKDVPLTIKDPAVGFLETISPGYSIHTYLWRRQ
Glucocorticoid receptor (Homo sapiens), sequence (P04150 whole entry, looked up): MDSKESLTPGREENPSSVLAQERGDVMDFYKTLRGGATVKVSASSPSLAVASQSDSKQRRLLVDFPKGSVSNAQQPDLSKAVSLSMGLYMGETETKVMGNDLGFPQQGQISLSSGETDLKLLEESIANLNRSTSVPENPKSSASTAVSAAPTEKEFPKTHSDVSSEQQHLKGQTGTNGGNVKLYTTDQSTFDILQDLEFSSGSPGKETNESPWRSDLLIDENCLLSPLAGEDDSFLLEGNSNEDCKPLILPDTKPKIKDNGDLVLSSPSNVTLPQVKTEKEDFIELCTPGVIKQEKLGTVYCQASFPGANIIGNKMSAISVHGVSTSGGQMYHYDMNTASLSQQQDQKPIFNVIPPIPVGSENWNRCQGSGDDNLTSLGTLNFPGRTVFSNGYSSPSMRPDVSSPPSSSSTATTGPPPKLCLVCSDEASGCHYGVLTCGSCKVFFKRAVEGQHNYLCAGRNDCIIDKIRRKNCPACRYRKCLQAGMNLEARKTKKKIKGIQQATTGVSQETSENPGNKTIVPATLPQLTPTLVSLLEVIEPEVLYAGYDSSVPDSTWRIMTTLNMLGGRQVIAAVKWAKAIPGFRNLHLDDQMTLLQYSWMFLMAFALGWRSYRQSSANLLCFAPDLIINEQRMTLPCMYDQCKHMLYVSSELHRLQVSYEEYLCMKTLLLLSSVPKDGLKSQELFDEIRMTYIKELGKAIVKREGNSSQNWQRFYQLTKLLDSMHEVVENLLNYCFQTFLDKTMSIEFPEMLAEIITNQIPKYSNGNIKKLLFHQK
Ubiquitin carboxyl-terminal hydrolase 1 (Homo sapiens), sequence (O94782 whole entry, looked up): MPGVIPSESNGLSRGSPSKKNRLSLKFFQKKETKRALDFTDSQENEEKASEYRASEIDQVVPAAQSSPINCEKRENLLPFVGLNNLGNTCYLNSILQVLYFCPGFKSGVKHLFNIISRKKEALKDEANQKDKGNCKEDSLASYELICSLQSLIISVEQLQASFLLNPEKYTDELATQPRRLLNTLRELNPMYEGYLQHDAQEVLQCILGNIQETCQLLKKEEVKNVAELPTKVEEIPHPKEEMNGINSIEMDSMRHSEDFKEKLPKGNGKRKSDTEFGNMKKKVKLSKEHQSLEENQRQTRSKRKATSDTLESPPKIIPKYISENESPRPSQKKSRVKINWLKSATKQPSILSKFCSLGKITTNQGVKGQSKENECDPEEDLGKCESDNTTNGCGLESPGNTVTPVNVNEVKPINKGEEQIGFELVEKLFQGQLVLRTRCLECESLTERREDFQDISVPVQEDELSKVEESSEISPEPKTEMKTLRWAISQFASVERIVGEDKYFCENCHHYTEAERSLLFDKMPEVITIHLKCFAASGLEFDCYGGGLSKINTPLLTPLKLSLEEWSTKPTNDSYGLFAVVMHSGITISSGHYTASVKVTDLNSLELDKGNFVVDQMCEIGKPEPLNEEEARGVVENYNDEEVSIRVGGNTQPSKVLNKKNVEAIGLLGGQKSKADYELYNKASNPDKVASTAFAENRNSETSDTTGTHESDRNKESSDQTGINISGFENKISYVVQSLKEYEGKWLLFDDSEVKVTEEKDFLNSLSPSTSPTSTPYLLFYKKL
Cytochrome P450 3A4 (Homo sapiens), sequence (P08684 whole entry, looked up): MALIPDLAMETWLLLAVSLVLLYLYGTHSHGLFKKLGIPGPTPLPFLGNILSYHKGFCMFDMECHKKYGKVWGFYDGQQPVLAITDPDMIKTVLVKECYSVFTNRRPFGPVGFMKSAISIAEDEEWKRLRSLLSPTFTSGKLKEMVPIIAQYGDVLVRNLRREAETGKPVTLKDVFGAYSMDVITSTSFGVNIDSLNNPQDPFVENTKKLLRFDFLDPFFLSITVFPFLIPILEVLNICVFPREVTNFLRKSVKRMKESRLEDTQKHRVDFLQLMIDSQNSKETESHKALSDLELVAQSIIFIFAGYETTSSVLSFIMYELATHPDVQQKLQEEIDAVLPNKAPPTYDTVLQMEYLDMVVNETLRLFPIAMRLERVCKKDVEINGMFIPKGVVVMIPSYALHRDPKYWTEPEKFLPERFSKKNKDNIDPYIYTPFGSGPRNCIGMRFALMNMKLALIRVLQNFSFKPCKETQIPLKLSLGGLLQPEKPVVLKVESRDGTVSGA
Cytochrome P450 2C19 (Homo sapiens), sequence (P33261 whole entry, looked up): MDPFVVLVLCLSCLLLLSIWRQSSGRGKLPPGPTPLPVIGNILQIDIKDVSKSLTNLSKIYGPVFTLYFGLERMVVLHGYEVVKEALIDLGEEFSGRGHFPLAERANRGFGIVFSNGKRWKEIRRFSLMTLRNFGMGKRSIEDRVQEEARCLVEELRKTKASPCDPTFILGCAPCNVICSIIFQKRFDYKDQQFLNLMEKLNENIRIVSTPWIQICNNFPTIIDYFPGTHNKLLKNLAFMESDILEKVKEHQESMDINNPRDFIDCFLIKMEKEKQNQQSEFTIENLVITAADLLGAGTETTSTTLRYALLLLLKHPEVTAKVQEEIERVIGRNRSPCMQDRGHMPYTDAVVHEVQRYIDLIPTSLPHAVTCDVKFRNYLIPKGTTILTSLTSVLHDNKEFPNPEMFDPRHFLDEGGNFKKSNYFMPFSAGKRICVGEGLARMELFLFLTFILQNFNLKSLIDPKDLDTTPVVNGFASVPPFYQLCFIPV

As for `CN(C)c1ncc2nc(-c3ccc(Cl)cc3)c(=O)n(Cc3ccc(F)cc3)c2n1`, the Potency is above 11.4 µM in experiment [1]; 5.01 µM (active) in experiment [3]; above 9.22 µM in [5]; above 46 µM in experiment [6]; 1.26 µM (active) in [9]. Moreover, the values for the activity change, negative = inhibition in [2] and in experiment [4] were 115% [activator] (active) and 137% [activator] (active), respectively. Besides, the Potency result in experiment [7], in [8], in experiment [10], in [11] and in [12] was “inactive” each time. The result in experiment [13] was inactive.

With `O=c1c(-c2ccc(F)cc2)nc2cnc(N3CCOCC3)nc2n1CCc1ccccc1`, the Potency was above 11.4 µM in experiment [1]; 25.1 µM (active) in experiment [3]; above 9.22 µM in experiment [5]; above 46 µM in experiment [6]; 0.501 µM (active) in experiment [9]. In addition, the activity change, negative = inhibition is 79.3% [activator] (active) in experiment [2] and 103% [activator] (active) in experiment [4]. The Potency entry in [8], in [10], in [11], in [12] and in [14] was “inactive” each time. In experiment [13], the outcome was inactive.

Consider `COc1ccc(CNc2nc(-c3c(C)noc3C)nc3ccccc23)c(OC)c1`, for which the Potency in [1] is above 2.29 µM; in [3], 0.794 µM (active); in experiment [5], above 46 µM; in experiment [6], above 46 µM; in experiment [16], 3.16 µM (active). Further, in experiment [2], the activity change, negative = inhibition is 5.92%. Besides, the Potency result in [7], in experiment [15], in experiment [10], in [11] and in [12] was “inactive” throughout. Moreover, the outcome in experiment [13] was inactive.

Turning to `COc1ccccc1CNc1ccnc(-c2ccccc2CN(C)C)n1`, the Potency was above 11.4 µM in experiment [1], above 46 µM in experiment [5] and above 46 µM in experiment [6]. The activity change, negative = inhibition in experiment [2] is -7.71%; in experiment [4], -25.2%. Further, the activity, negative = inhibition in experiment [17] was 3.25%. Moreover, the Potency result in experiment [7], in [10], in experiment [11], in [12] and in experiment [14] was “inactive” throughout. Besides, the result in experiment [13] was inactive.

Take `COc1cccc(-c2cncnc2Nc2ccccc2)c1`: the Potency in experiment [1] is above 11.4 µM; in experiment [5], above 46 µM; in experiment [6], above 46 µM. Moreover, the activity change, negative = inhibition was -6.33% in experiment [2] and 0.84% in [4]. The activity, negative = inhibition in experiment [17] is -2.57%. Besides, the Potency result in experiment [7], in experiment [10], in [11], in [12] and in experiment [14] was “inactive” throughout. For the same molecule, the outcome in experiment [13] was inactive.

For the molecule `COc1ncc2nc(-c3cccs3)c(=O)n(Cc3cccs3)c2n1`, the Potency in [1] is above 11.4 µM; in [5], above 9.22 µM; in experiment [6], above 46 µM. For the same molecule, the activity change, negative = inhibition in [2] is 5.34%; in experiment [4], 5.36%. The activity, negative = inhibition in [17] is -1.88%. Also, the Potency result in experiment [7], in [10], in experiment [11], in experiment [12] and in [14] was “inactive” throughout. In experiment [13], the outcome was inactive.

With `CN(C)c1ccc(-c2nc(NCCc3cnc[nH]3)c3ccccc3n2)cc1`, the Potency in experiment [1] was 6.71 µM (active); in [3] it was 0.631 µM (active); in experiment [5] it was above 46 µM; in [6], above 46 µM; in experiment [18], 7.94 µM (active); in experiment [16] it was 1.58 µM (active). Moreover, the results for the Potency in experiment [10] and in experiment [11] were 28.2 µM (active) and 22.4 µM (active), respectively. Also, in [2], the activity change, negative = inhibition is 0.922%. Moreover, in [17], the activity, negative = inhibition is 15.6%. For the same molecule, the Potency result in [7], in experiment [8], in [15], in experiment [12] and in experiment [14] was “inactive” in each case. In addition, the outcome in [13] was inactive.
